# Test results from PMC6925144, “A prospective compound screening contest identified broader inhibitors for Sirtuin 1” (Scientific Reports, 2019).
# Whole data set: some 3,200 compounds, median “TSA(without NAD+) / Primary screening (TSA) / delta Tm (K)” near -0.07, cut for the highest 2% near 0.37. The list comes from a sample in which the highest values are over-represented; it also holds similar structures and randomly drawn compounds.
# Target: NAD-dependent deacetylase Sirtuin 1 (human, UniProt Q96EB6)
# Experiment: primary screen, delta tm
# Set-up: single well (n = 1)
# Details: 10 µM
# Outline: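 Thermal shift of Sirtuin 1 measured without NAD+, compound at 10 µM (n = 1); value is ΔTm, with hits defined as ΔTm > 0.45 K or < −1.5 K. Hits retested at 5, 10, 20 µM (n = 4) and counterscreened on bovine carbonic anhydrase and ABL1 SH2 domain.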
# Sequence of NAD-dependent deacetylase Sirtuin 1 (Q96EB6 2-747 limits assumed): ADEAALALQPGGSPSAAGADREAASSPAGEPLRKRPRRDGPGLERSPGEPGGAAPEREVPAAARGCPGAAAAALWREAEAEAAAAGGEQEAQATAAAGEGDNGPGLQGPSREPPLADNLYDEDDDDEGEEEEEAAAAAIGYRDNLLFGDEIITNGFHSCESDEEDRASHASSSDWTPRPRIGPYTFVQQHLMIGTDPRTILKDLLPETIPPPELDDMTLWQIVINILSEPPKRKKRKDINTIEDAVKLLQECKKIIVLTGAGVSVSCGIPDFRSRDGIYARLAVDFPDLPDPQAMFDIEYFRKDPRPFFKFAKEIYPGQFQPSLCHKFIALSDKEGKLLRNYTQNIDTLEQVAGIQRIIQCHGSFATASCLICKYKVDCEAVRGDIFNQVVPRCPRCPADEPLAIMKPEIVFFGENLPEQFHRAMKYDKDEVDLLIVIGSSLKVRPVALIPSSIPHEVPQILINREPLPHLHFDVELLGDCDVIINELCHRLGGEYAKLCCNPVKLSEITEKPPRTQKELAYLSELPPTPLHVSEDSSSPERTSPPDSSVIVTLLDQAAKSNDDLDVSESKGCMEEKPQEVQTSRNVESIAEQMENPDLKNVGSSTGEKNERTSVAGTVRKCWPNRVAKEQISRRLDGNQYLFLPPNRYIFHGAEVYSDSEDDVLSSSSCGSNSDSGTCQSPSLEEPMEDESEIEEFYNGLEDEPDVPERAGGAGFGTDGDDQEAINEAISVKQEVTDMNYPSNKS
row,Structure (SMILES),TSA(without NAD+) / Primary screening (TSA) / delta Tm (K)
1,O=C(Nc1cccc(S(=O)(=O)N2CCOCC2)c1)c1cccc(S(=O)(=O)N2CCc3ccccc32)c1,0.37 K
2,Cc1sc2nc(CN3CCCC3)nc(N3CCC(C(N)=O)CC3)c2c1C,-0.12 K
3,CC(C)(CNc1ncnc2ccsc12)C(N)=O,-0.02 K
4,CN1CCCN(c2ccc(NC(=O)NCCCNC(=O)c3cccc(O)c3)cc2F)CC1,0.02 K
5,O=C(C1=C(O)C(=O)N(CCCN2CCOCC2)C1c1ccco1)c1ccc(F)cc1 (stereo not shown),-0.08 K
6,Cc1nc2c(C(N)=O)ncn2c(C)c1CCC(=O)Nc1ccc(F)c(C(N)=O)c1,0.02 K
7,Cc1oc2cc(OC(C)C(=O)NCc3ccco3)ccc2c(=O)c1-c1c(F)cccc1Cl (stereo not shown),-0.11 K
8,Cc1ccc(-n2c(C)c(C)c3c(N)ncnc32)cc1,0.02 K
9,COc1ccccc1NC(=O)c1ccc(NC(=O)COC(=O)C23CC4CC(CC(C4)C2)C3)cc1,0.42 K
10,CC(NC(=O)CNC(=O)CNC(=O)c1cccs1)c1ccccn1 (stereo not shown),-0.23 K
11,CCCOC(=O)c1ccc(NC(=O)c2cccc(S(=O)(=O)N(C)c3ccc(OC)cc3)c2)cc1,0.35 K
12,Cc1sc2nc(CSc3ccccc3)nc(N3CCCC(C(N)=O)C3)c2c1C (stereo not shown),-0.12 K
13,COc1ccc(N(C)S(=O)(=O)c2cccc(C(=O)Nc3cccc4ccccc34)c2)cc1,-0.13 K
14,CCC(NC(=O)c1ccc(C(N)=O)cc1)C(c1ccc(C)cc1)n1cncn1 (stereo not shown),-0.21 K
15,O=C1NC(=S)NC(=O)C1=NNc1c(F)cccc1F,-0.08 K
16,COc1cc(C(C)=O)ccc1COc1ccc(C(=O)OC(C)C(=O)NC23CC4CC(CC(C4)C2)C3)cc1OC (stereo not shown),0.05 K
17,O=C1NC(=S)NC(=O)C1=Cc1cn(-c2ccccc2)nc1-c1cc2ccccc2o1,0.36 K
18,Cn1ncc2c(=O)n(CC(=O)N3CCCc4c(C(N)=O)cccc43)cnc21,-0.18 K
19,CN(Cc1nc2ccccc2s1)C(=O)CSc1nnc(CC2CCS(=O)(=O)C2)o1 (stereo not shown),-0.13 K
20,Cc1ccc(OCC(O)Cn2c(C(F)(F)F)ccc(C(N)=O)c2=O)cc1 (stereo not shown),-0.13 K
21,NC(=S)c1ccc(C(=O)NCc2ccnc(OCC(F)(F)F)c2)cc1,-0.18 K
22,NC(=O)c1ccc(C(=O)OCC(=O)Nc2ccccc2-c2ccccc2)cc1,-0.18 K
23,CC1(C)CC1N (stereo not shown),-0.22 K
24,Cc1nc2ccccc2nc1SCc1cc(=O)n2ccsc2n1,0.02 K
25,Oc1ccccc1/C=N/c1ccccc1O,-0.13 K

row,Structure (SMILES),TSA(without NAD+) / Primary screening (TSA) / delta Tm (K)
1,O=C(CCc1c[nH]c2ccccc12)Nc1nnc(-c2ccccc2)o1,0.52 K
2,Cc1nc(-c2ccccn2)[nH]c(=O)c1CC(=O)NCc1cccc(Oc2ccccc2)c1,0.09 K
3,Cc1cc(CSc2nc3ccccc3[nH]2)no1,0.07 K
4,O=C(NC1(C(=O)N2CCN(C(=O)c3cnccn3)CC2)CCOC1)OCc1ccccc1 (stereo not shown),-0.12 K
5,NC(=O)C1CCN(c2ncnc3sc4c(c23)CCCCC4)CC1,0.36 K
6,COc1ccc(NC(=O)C2=COCCO2)cc1Cc1ccccc1,0.45 K
7,COC(=O)c1ccccc1NC(=O)Cc1c[nH]c2ccccc12,-0.22 K
8,CCOC(=O)c1ccc(S(=O)(=O)N2CCC(C(=O)OCC(=O)NCC34CC5CC(CC(C5)C3)C4)CC2)cc1,-0.13 K
9,CN(c1cccc(Cl)c1)S(=O)(=O)c1cccc(C(=O)Nc2cc(C(N)=O)cc(C(N)=O)c2)c1,0.15 K
10,COc1ccc(N(C)S(=O)(=O)c2cccc(C(=O)Nc3ncc(C(N)=O)s3)c2)cc1,0.06 K
11,CCOc1ccc(Oc2ccc(NC(=O)CNC(=O)CC34CC5CC(CC(C5)C3)C4)cc2)cc1,0.38 K
12,CC(=O)Nc1ccc(CNCc2ccccc2CN2CCCC2)cc1,-0.12 K
13,NC(=O)C1CCN(c2nc(CSc3ccccc3)nc3sc4c(c23)CCCC4)CC1,1.78 K
14,CC(Nc1cccc(C(N)=O)c1)C1CN(Cc2ccccc2)CCO1 (stereo not shown),-0.18 K
15,O=C1/C(=C/c2cccc(Br)c2)Oc2cc(O)ccc21,0.19 K
16,NC(=O)C1CCN(c2ncnc3sc4c(c23)CCC4)CC1,-0.21 K
17,O=C1CCCN1C(=O)Cn1cnc2cc(Cl)ccc2c1=O,-0.11 K
18,COc1ccc(NC(=O)c2cccc(S(=O)(=O)N(C)c3ccc(OC)cc3)c2)cc1,0.03 K
19,CCOc1ccc(C2C(C(=O)c3ccco3)=C(O)C(=O)N2CCCN2CCOCC2)cc1 (stereo not shown),-0.13 K
20,COc1ccc(CNC(=S)NC2CCCCC2)cc1OC,-0.23 K
21,Cc1ccc(N(C)S(=O)(=O)c2cccc(C(=O)Nc3cccc(C#N)c3)c2)cc1,0.43 K
22,Cc1ncc(CN2CCC(Nc3ccc4nnnn4n3)C(C)C2)s1 (stereo not shown),0.12 K
23,Cc1nc(N2CCN(c3cccc(C(F)(F)F)c3)CC2)c2c3c(sc2n1)CCC3,0.16 K
24,Cc1nc(-c2ccc(CCNC(=O)c3ccc(NC(N)=O)cc3)s2)cs1,0.23 K
25,Cc1ccc([N+](=O)[O-])cc1S(=O)(=O)Nc1ccc(C(=O)OC(C)C(=O)NC23CC4CC(CC(C4)C2)C3)cc1 (stereo not shown),0.86 K

row,Structure (SMILES),TSA(without NAD+) / Primary screening (TSA) / delta Tm (K)
1,COc1ccc(N(C)S(=O)(=O)c2cccc(C(=O)Nc3ccc(Cl)cc3)c2)cc1,0.36 K
2,O=S1(=O)CCC(N2CCN(c3ncnc4c3oc3ccccc34)CC2)C1 (stereo not shown),-0.11 K
3,CN(c1ccccc1)S(=O)(=O)c1cccc(NC(=O)c2cccc(C#N)c2)c1,0.13 K
4,O=C1CCc2cc(NC(=O)c3cccnc3)ccc2N1,-0.04 K
5,CCOc1ccc(/C=C(/C#N)C(=O)c2c[nH]c3cc(F)ccc23)cc1,0.06 K
6,Cc1noc(CN2CCN(c3ncnc4c3oc3ccccc34)CC2)n1,-0.33 K
7,Cc1ccc(N(C)S(=O)(=O)c2cccc(C(=O)Nc3ccncc3)c2)cc1,-0.18 K
8,NC(=O)C1CCN(c2nc(-c3cccnc3)nc3sc4c(c23)CCCC4)CC1,0.33 K
9,CC(=O)Nc1ccc(NC(=O)c2cccc(C(N)=O)c2)cc1C,-0.07 K
10,CCOc1cc(N2CCOCC2)c(OCC)cc1NC(=O)C1=COCCO1,-0.15 K
11,Cc1ccc(-c2cc(C(=O)OC(C)C(=O)Nc3cccc([N+](=O)[O-])c3)[nH]n2)cc1 (stereo not shown),0.12 K
12,Cc1ccc(C(C)(C)C)cc1S(=O)(=O)Nc1cccc(C(=O)NNC(=O)c2cccc(S(=O)(=O)Nc3cccc(C(F)(F)F)c3)c2)c1,1.22 K
13,COc1ccc(N(C)S(=O)(=O)c2cccc(C(=O)Nc3ccc(Br)c(C(F)(F)F)c3)c2)cc1,0.62 K
14,CN(C)c1ccc(NC(=O)c2cccc(S(=O)(=O)N(C)c3cccc(Cl)c3)c2)cc1,0.27 K
15,CC1CN(S(=O)(=O)c2cccc(C(=O)OCC(=O)COC(=O)c3cccc(S(=O)(=O)N4CC(C)OC(C)C4)c3)c2)CC(C)O1 (stereo not shown),-0.11 K
16,CS(=O)(=O)c1ccc(NC(=O)c2ccccc2SCC(=O)NC23CC4CC(CC(C4)C2)C3)cc1,-0.03 K
17,COc1ccc(NC(=O)c2ccc(NC(=O)COC(=O)C34CC5CC(CC(Br)(C5)C3)C4)cc2)cc1,1.08 K
18,NC(=O)c1ccc(C(=O)OCC(=O)c2cc3ccccc3o2)cc1,-0.38 K
19,CC(C)(C)c1ccccc1NC(=O)c1ccc(S(=O)(=O)N2CCCC2)cc1,-0.07 K
20,O=C(Nc1cccc(S(=O)(=O)N2CCOCC2)c1)c1cn(-c2ccccc2)nc1-c1ccccc1,-0.02 K
21,N#C/C(=C\c1[nH]c2ccccc2c1Cl)C(N)=O,-0.13 K
22,O=C(O)C1CC(=O)N(c2cccc(-c3nc(C4CC4)no3)c2)C1 (stereo not shown),0.03 K
23,CC(C)Oc1ccc(C2C(C(=O)c3ccco3)=C(O)C(=O)N2CCCN2CCOCC2)cc1 (stereo not shown),-0.02 K
24,NC(=O)C1CCN(c2nc(-c3cccs3)nc3sc4c(c23)CCCC4)CC1,2.58 K
25,Cc1ccc(NC(=O)NCCc2cccc(O)c2)cc1NC(=O)NCCc1cccc(O)c1,0.38 K

row,Structure (SMILES),TSA(without NAD+) / Primary screening (TSA) / delta Tm (K)
1,Cc1ccc(NC(=O)C(OC(=O)C23CC4CC(CC(O)(C4)C2)C3)c2ccccc2)c([N+](=O)[O-])c1 (stereo not shown),0.07 K
2,O=C(NC(=S)Nc1ccc(-c2nc3ccccc3[nH]2)cc1)C12CC3CC(CC(C3)C1)C2,0.58 K
3,COc1ccc(N(C)S(=O)(=O)c2cccc(C(=O)Nc3ccc(-n4cnnn4)cc3)c2)cc1,0.59 K
4,CN(c1cccc(Cl)c1)S(=O)(=O)c1cccc(C(=O)Nc2sccc2C(N)=O)c1,0.18 K
5,Cc1cccc(-n2ccnc2SCC(=O)Nc2ccc(S(=O)(=O)Nc3nccs3)cc2)c1C,0.08 K
6,N#Cc1cc(Br)ccc1NCC1(CCO)CCOC1 (stereo not shown),-0.24 K
7,COc1cc(/C=N/NC(=O)c2cc3c(s2)CCCC3)ccc1OCC(=O)Nc1ccc(C)cc1,-0.22 K
8,O=C(Nc1cccc(S(=O)(=O)N2CCOCC2)c1)C(c1ccccc1)c1ccccc1,0.09 K
9,NC(=O)c1cccc(NC(=O)c2cc3c(s2)-c2ccccc2CC3)c1,1.03 K
10,Cc1ccc(C(=O)Nc2nc3ccc(NS(=O)(=O)c4ccc5c(c4)CCC(=O)N5)cc3s2)s1,0.66 K
11,CC(=O)N1N=C(c2ccccc2)CC1c1ccc(Br)cc1 (stereo not shown),-0.02 K
12,Cc1nc(N2CCC(C(N)=O)CC2)c2c3c(sc2n1)CCC3,0.07 K
13,Cc1ccc2nc(-c3ccc(NC(=O)C(C)Cl)cc3)sc2c1 (stereo not shown),0.22 K
14,COc1cccc(C2C(C(=O)c3ccc(Cl)cc3)=C(O)C(=O)N2CCCN2CCOCC2)c1 (stereo not shown),-0.12 K
15,Cc1nc(COc2ccc(C(=O)Nc3ccc(S(=O)(=O)Nc4cccc(F)c4)cc3)cc2)cs1,0.09 K
16,Cc1ccc(Nc2nnc(SCC(=O)NC(=O)NCc3ccco3)s2)cc1,0.07 K
17,COc1ccc(NC(C)c2ccc(S(C)=O)cc2)cn1 (stereo not shown),-0.18 K
18,O=C1/C(=C\c2cc(Br)cc(Br)c2O)CC/C1=C\c1cc(Br)cc(Br)c1O,0.55 K
19,COc1ccc(Br)cc1/C=C1/Cc2ccccc2C1=O,-0.08 K
20,CC(C)CC(=O)Nc1ccc(C(=O)COC(=O)CNC(=O)CC23CC4CC(CC(C4)C2)C3)cc1,-0.04 K
21,COc1ccc(N(C)S(=O)(=O)c2cccc(C(=O)Nc3ccc4c(C)cc(=O)oc4c3)c2)cc1,-0.13 K
22,CC(c1ccc(S(N)(=O)=O)cc1)N(C)Cc1nc2ccccc2c(=O)[nH]1 (stereo not shown),-0.15 K
23,CC(NC(=O)COC(=O)CNC(=O)c1ccc(-c2ccccc2)cc1)C12CC3CC(CC(C3)C1)C2 (stereo not shown),0.06 K
24,CC(C#N)(NC(=O)CNc1cccnc1-c1ccccc1)C1CC1 (stereo not shown),0.08 K
25,CC(CN1CCOCC1)NC(=O)C(Cc1ccccc1)n1cnnn1 (stereo not shown),-0.23 K
